L major viab – Leishmania major promastigote growth inhibition | actives 9% (n = 200,000) | Leishmania major promastigotes, resazurin fluorescence viability | inhibition, % at 10 µM; in the data active = inhibition above about 50%;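 note: promastigotes grown with compound for 44 hours at 28 °C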
WT yeast gro inh – growth inhibition of WT yeast, mitochondrial fusion screen; actives 2.1% (n = 190,000); mitochondrial fusion phenotypic screen, WT strain; inhibition, % at 10 µM; in the data active = inhibition above about 58%; tested in S. cerevisiae
ROMK primary – human ROMK K+ channel modulation, primary screen; Tet-inducible ROMK, thallium flux fluorescence; actives lie on both sides; B-score at 10 µM; actives 2% (n = 130,000);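 active = signal ratio slope over the read window, or its plate-corrected B-score, at least 3 SD from the plate mean, either direction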;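 note: B-score of the F/F0 ratio slope over 7 to 12 s after thallium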
Target sequence (P48048 whole entry, looked up): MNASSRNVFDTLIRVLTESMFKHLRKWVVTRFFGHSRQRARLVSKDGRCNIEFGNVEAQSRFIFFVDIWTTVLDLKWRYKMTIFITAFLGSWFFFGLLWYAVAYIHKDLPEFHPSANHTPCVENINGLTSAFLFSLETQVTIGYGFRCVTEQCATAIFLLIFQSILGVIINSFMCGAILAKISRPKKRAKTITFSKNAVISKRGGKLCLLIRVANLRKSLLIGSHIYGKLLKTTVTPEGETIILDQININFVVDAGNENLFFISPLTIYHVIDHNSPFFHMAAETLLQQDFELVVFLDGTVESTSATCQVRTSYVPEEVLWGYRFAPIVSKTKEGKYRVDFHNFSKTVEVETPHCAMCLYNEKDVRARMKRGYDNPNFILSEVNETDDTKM
Insulin prom up – MIN6 insulin promoter up-regulation | MIN6 insulin promoter-GFP reporter, high-content imaging; active compounds read high | z-score at 5 µM | actives 0.3% (n = 190,000) | AID 1625;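 active = z-score above 3 at 5 µM with at least 500 cells counted in the well; inconclusive = wells under 500 cells, flagged as cytotoxic or low count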
Cl transport mod – modulates chloride dependent transport by human KCC2 | Q9H2X9 | KCC2 cells, thallium flux FluoZin-2 fluorescence | B-score of Tl+ flux slope (higher = more flux/activation; lower = inhibition) at 10 µM | actives 2.2% (n = 190,000);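 active = thallium flux slope and its plate-corrected score both differing from the plate sample mean at a set confidence after two filtering rounds, in either direction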;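 note: slope of fluorescence scaled to starting intensity during 10 to 20 s after thallium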
INS promoter inh – TRM-6 insulin promoter activity inhibition. TRM-6 cells (human fetal islet line), insulin promoter-eGFP reporter, imaging; reporter expression induced with tamoxifen. inhibition, % at 2 µM. actives 0.9% (n = 130,000);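 active = inhibition above the mean plus 3 SD, with well images judged a real hit on visual review, cut at about 60% in these data, passing the limit was not always enough; inconclusive = inhibition over the cutoff but images rejected on review; inactive = inhibition not above the cutoff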
Of the large screens only hits and unclear results are named; the others gave an inactive call. Hits are enriched below; roughly 12% of the tested compounds scored in any of these assays.

COc1ccc(NC(=O)N2CCCC(c3nc(-c4ccc(OC)cc4)no3)C2)cc1 (centres undefined)	none (no result: INS promoter inh)
CC(C)c1nc(N2CCN(C(=O)c3ccccc3)CC2)c(C#N)c2c1COC(C)(C)C2	L major viab 74 (no result: ROMK primary)
COc1cc(OC)c(S(=O)(=O)NC(C)C)cc1C(=O)O	none (no result: L major viab, WT yeast gro inh, ROMK primary, INS promoter inh)
CC1CCCN(CCC(=O)Nc2ccccc2)C1 (centres undefined)	none (no result: INS promoter inh)
COc1ccc(OC)c(S(=O)(=O)Nc2ccc(O)c3ccccc23)c1	L major viab 99.9, WT yeast gro inh 61.9 (no result: ROMK primary)
CC1=NN(c2nc(-c3ccc(C)cc3)cs2)C(=O)C1N=Nc1cccc(C)c1 (centres undefined)	L major viab 86
O=C(Nc1ccc(Cl)cc1)N1CCSCC1	none
COc1ccc(-n2c(C)cc(-c3cn4cccc(C)c4n3)c2C)cc1	L major viab 63.0
O=C(Nc1cccc(Cl)c1)Nc1cc(S(=O)(=O)N2CCOCC2)ccc1N1CCCC1	none (no result: Insulin prom up)
CN(C)C(=S)NC1CCS(=O)(=O)C1 (centres undefined)	none (no result: INS promoter inh)
Cc1ccc(SCc2cn3ccccc3n2)cc1	none (no result: L major viab, WT yeast gro inh, ROMK primary, INS promoter inh)
CCCCCCCN1C=CC(=O)CC1	none (no result: L major viab, WT yeast gro inh, ROMK primary, Insulin prom up, INS promoter inh)
CCC(C)[C@@H](C(=O)Nc1ccc2c(c1)OCO2)N1Cc2ccccc2C1=O (some centres undefined)	L major viab 61 (no result: ROMK primary, Cl transport mod, INS promoter inh)
COc1ccc(/C=C2\SC(=O)N(CCNC(=O)C3CC(=O)N(c4ccccc4)C3)C2=O)cc1 (centres undefined)	none (no result: ROMK primary)
CCOC(=O)Cn1c(=O)oc2cc(S(=O)(=O)N3CCCC(C(=O)OCC)C3)ccc21 (centres undefined)	none (no result: ROMK primary, INS promoter inh)
Cc1ccc2nc(/C(C#N)=C\c3ccc([N+](=O)[O-])o3)[nH]c2c1	L major viab 100, Insulin prom up inconclusive (no result: INS promoter inh)
COc1cccc(Nc2nnc(SCC(=O)Nc3sccc3C(N)=O)s2)c1	L major viab 65.0 (no result: INS promoter inh)
O=C(O)CCCc1nc(-c2ccccc2)no1	none (no result: ROMK primary)
CC(=O)Nc1cccc(C(=O)/C=C/c2ccc[nH]2)c1	none (no result: L major viab, WT yeast gro inh, ROMK primary, INS promoter inh)
COC(=O)N/N=C/c1ccc([N+](=O)[O-])o1	L major viab 99 (no result: Insulin prom up)
Cc1c(NC(=O)C(C)OC(=O)CCc2ccccc2)c(=O)n(-c2ccccc2)n1C (centres undefined)	L major viab 54
Cc1c(Cl)cccc1NC(=O)C1Cc2ccccc2CN1C(=O)c1ccccc1 (centres undefined)	none (no result: ROMK primary, INS promoter inh)
CCCOc1ccc(-c2csc(N)n2)cc1[N+](=O)[O-]	WT yeast gro inh 76 (no result: ROMK primary, INS promoter inh)
CCN(c1ccccc1)S(=O)(=O)c1ccc(Cl)c(NC(=O)COC(=O)c2ccc[n+]([O-])c2)c1	none (no result: INS promoter inh)
CC1(c2ccccc2)CC(C)(C)N2C(=O)C(=O)c3cccc1c32 (centres undefined)	none (no result: INS promoter inh)
O=Cc1cn(CC(O)CN2CCCCC2)c2ccccc12 (centres undefined)	none
O=C(CN(Cc1ccc(F)cc1)C(=O)C1CSC(=O)C1)NC1CCCCC1 (centres undefined)	L major viab 98.5 (no result: ROMK primary, Insulin prom up)
CCCCOC(=O)Nc1ccccc1C(=O)OC	none (no result: ROMK primary)
O=C(c1cccc(OC2CCN(C3CCCC3)CC2)c1)N1CCCCCCC1	L major viab 89 (no result: INS promoter inh)
Cc1cc(Cl)c(OCCCCNC(C)(C)C)c(Br)c1	L major viab 97.7
O=C(C1=C[C@H](c2ccc(C(F)(F)F)cc2)C[C@H](OCCCCO)O1)N1CCN(Cc2ccc3c(c2)OCO3)CC1	L major viab 95 (no result: ROMK primary, INS promoter inh)
O=C(C1=C[C@H](C2CC2)C[C@H](OCc2ccc(CO)cc2)O1)N1CCN(Cc2ccc3c(c2)OCO3)CC1	none (no result: ROMK primary, INS promoter inh)
CCN1CCN(C(=S)Nc2ccc3nc(N4CCN(C)CC4)cc(C)c3c2)CC1	L major viab 67.1
CC(=O)c1ccc(NC(=O)C2CCCN2S(=O)(=O)c2cccc3cccnc23)cc1 (centres undefined)	none (no result: ROMK primary, Cl transport mod, INS promoter inh)
Cc1ccc(N(CC(=O)NCCSCc2ccco2)S(C)(=O)=O)cc1	none (no result: ROMK primary, Insulin prom up)
COc1cccc(OC)c1-c1nn2c(-c3cc(-c4ccccc4)n[nH]3)nnc2s1	L major viab 61 (no result: INS promoter inh)
C[C@]12CC(O)C3C(CCC4=CC(=O)CC[C@@]43C)C1CCC2c1csc(-c2ccccc2)n1 (some centres undefined)	none (no result: L major viab, WT yeast gro inh, ROMK primary, INS promoter inh)
COc1cc(OC)cc(C(=O)NCc2nc(-c3ccccc3)no2)c1	L major viab 68 (no result: ROMK primary)
O=C(O)c1ccc(CNC(=O)c2ccc(C(F)(F)F)cc2)cc1	INS promoter inh 73
CN(C)CCCOc1ccc(Cl)cc1Br	L major viab 61.7
CC1Cc2ccccc2N1C(=S)NC(=O)C1(C)CC1(Cl)Cl (centres undefined)	ROMK primary 13, Cl transport mod 93
COc1cc(/C=N/NC(=O)c2ccncc2)ccc1OC(=O)c1ccccc1Cl	none (no result: Cl transport mod, INS promoter inh)
CC(C)(C)CC(C)(C)N=C1NS(=O)(=O)c2cc([N+](=O)[O-])ccc21	L major viab 100
FC(F)(F)c1ccc(CSc2nccn2-c2ccccc2)cc1	WT yeast gro inh 62.9 (no result: ROMK primary, Insulin prom up)

Screens (PubChem BioAssay)
